nsP2pro primary – Primary qHTS for inhibitors of NSP2Pro chikungunya virus (CHIKV); Polyprotein P1234 (Chikungunya virus (strain S27-African prototype)), Q8JUX6; FRET peptide cleavage, nsP2pro, fluorescence 1 h; Potency, µM (series often up to 24.9 µM), actives largely listed as inhibitors; actives 1.1% (n = 31,000); AID 1964107, 2024; also: nearly all actives have a fitted effect of over 60% in size
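Purified recombinant nsP2pro (150 nM final) in 10 mM Tris-HCl pH 8.0 with 0.01% Tween 20 was preincubated 15 min at room temperature with compound (7 concentrations, up to 25 uM). FRET peptide 2 substrate (2.5 uM final) was then added; fluorescence was read after 1 h.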
nsP2 cell sec – Secondary cell base assay for inhibitors of NSP2Pro Chikungunya virus (CHIKV) | actives 10% (n = 450) | shares compounds with nsP2pro primary | cell-based CHIKV nsP2 protease reporter assay | AID 1964100, 2024 | Potency, µM (doses to about 51.1 µM), usual class: inhibitors; also: nearly all actives have a fitted effect of over 70% in size
CHIKV NSP2 FL – Selectivity profile for inhibitors of NSP2Pro chikungunya virus (CHIKV): Full length NSP2 enzyme counterscreen (CHIKV-NSP2). Full-length CHIKV NSP2 protease enzymatic counterscreen. Potency, µM (series often up to 50.7 µM), most hits filed as inhibitors. actives 39% (n = 410). shares compounds with nsP2pro primary. AID 1964101, 2024; also: nearly all actives have a fitted effect of over 65% in size
Furin counterscr – Selectivity profile for inhibitors of NSP2Pro chikungunya virus (CHIKV): Human furin counterscreen; shares compounds with nsP2pro primary; Recombinant human furin enzymatic counterscreen, fluorogenic substrate; Potency, µM (titrated, usually from 50.6 µM), actives largely listed as inhibitors; actives 6% (n = 410)
nsP2 NS23 pep – Selectivity profile for inhibitors of NSP2Pro chikungunya virus (CHIKV): Endogenous NS2/3 peptide Counterscreen. shares compounds with nsP2pro primary. Purified CHIKV nsP2 protease, endogenous NS2/3 peptide cleavage. Potency, µM (highest dose often 51 µM), most hits filed as inhibitors. actives 34% (n = 410). AID 1964103, 2024; also: nearly all actives have a fitted effect of over 55% in size
Papain counter – Selectivity profile for inhibitors of NSP2Pro chikungunya virus (CHIKV): Papain Counterscreen; actives 5% (n = 410); purified papain protease activity, enzymatic inhibition; Potency, µM (top dose mostly 51 µM), hits mostly inhibitors; AID 1964104, 2024; shares compounds with nsP2pro primary
nsP2pro conf qHTS – Confirmatory qHTS for inhibitors of NSP2Pro chikungunya virus (CHIKV); shares compounds with nsP2pro primary; CHIKV nsP2 protease enzymatic activity, qHTS; Potency, µM (titrated, usually from 25.5 µM), usual class: inhibitors; actives 43% (n = 410); AID 1964105, 2024; also: nearly all actives have a fitted effect of over 75% in size
HCV NS3 4A cs – Selectivity profile for inhibitors of NSP2Pro chikungunya virus (CHIKV): NS34A-HCV Counterscreen | shares compounds with nsP2pro primary | HCV NS3/4A protease biochemical counterscreen | Potency, µM (top dose mostly 50.9 µM), usual class: inhibitors | actives 20% (n = 410) | AID 1964106, 2024; also: nearly all actives have a fitted effect of over 55% in size
Large screens that a line does not name were inactive (follow-up assays come after a bar, where shown); ! = not active in a repeat. Only a selection was taken, and hits are over-represented in it overall. Calls follow the shape of the full dose curve.

COc1ccccc1NC(=O)C1=C(C)Nc2nc(SCc3ccccc3Cl)nn2C1c1ccncc1 (stereo not drawn)	none
Cc1ccc(-c2cc(C(=O)Nc3ccc(S(N)(=O)=O)cc3)c3ccccc3n2)cc1C	none
CCOc1ccc(Cc2cc([C@@H]3O[C@H](SC)[C@@H](O)[C@H](O)[C@H]3O)ccc2Cl)cc1	none
O=C(CCN1CCN(C(=O)OCc2cc(Cl)cc(Cl)c2)CC1)c1ccc2[nH]c(=O)oc2c1	nsP2pro primary 0.988µM! | nsP2 cell sec inactive | CHIKV NSP2 FL 16.3µM | Furin counterscr inactive | nsP2 NS23 pep inconclusive | Papain counter inactive | nsP2pro conf qHTS 6.34µM | HCV NS3 4A cs inactive
CC(O)c1ccc(-c2ccc3ncnc(NCc4nccs4)c3c2)o1 (stereo not drawn)	nsP2pro primary 10µM | nsP2 cell sec inconclusive | CHIKV NSP2 FL 12µM | Furin counterscr inactive | nsP2 NS23 pep 23µM | Papain counter inactive | nsP2pro conf qHTS inactive | HCV NS3 4A cs 12µM
Cc1nc(C)c(C(=O)N2CCC(N3C(=O)C4(CCCC4)C3c3scnc3C)CC2)s1 (stereo not drawn)	none
O=C(CSc1ncc(S(=O)(=O)c2ccc(Br)cc2)c(=O)[nH]1)NCc1ccccc1Cl	none
Cc1cccc(-n2cnc3cc(C(=O)N4CCCC(C(F)(F)F)C4)ccc32)c1 (stereo not drawn)	none
C=C1C/C(=C\C=C2/CCC[C@]3(C)[C@@H]([C@H](C)/C=C/C(C)C(C)C)CC[C@@H]23)[C@@H](O)C[C@@H]1O (stereo partly drawn)	none
O=C(Nc1ccccc1F)N1CC(Oc2ccc(-c3noc(-c4ccccc4)n3)cc2)C1	none
COc1ccc([N+](=O)[O-])c(S(=O)(=O)c2ccc(Cl)cc2)n1	nsP2pro primary 6.3µM | nsP2 cell sec 2.1µM | CHIKV NSP2 FL 23µM | Furin counterscr inactive | nsP2 NS23 pep 5.8µM | Papain counter inactive | nsP2pro conf qHTS inactive | HCV NS3 4A cs inactive
C[C@@H](c1nc(-c2ccc(C#N)cc2)cs1)[C@](O)(Cn1cncn1)c1cc(F)ccc1F	none
Cn1c(=O)cc(SCC(=O)N2CCN(c3ccccc3F)CC2)c2ccccc21	none
COc1ccc(/C=C/C(=O)O[C@@H]2[C@@H](OC(C)=O)[C@@H](OC(C)=O)[C@H](O[C@H]3[C@@H]4C=CO[C@@H](O[C@@H]5O[C@H](CO)[C@@H](O)[C@H](O)[C@H]5O)[C@@H]4[C@@]4(CO)O[C@@H]34)O[C@H]2C)cc1O	none
CCCOC(=O)c1ccccc1	none
OCCN1CCN(CCCN2c3ccccc3C=Cc3ccccc32)CC1	nsP2pro primary 8.8µM | nsP2 cell sec inactive | CHIKV NSP2 FL inconclusive | Furin counterscr inactive | nsP2 NS23 pep inactive | Papain counter inactive | nsP2pro conf qHTS inactive | HCV NS3 4A cs inactive
Cc1ccc(CNC(=O)c2ccc(Cn3c(SCc4ccc(F)cc4)nc4cccnc43)cc2)o1	nsP2pro primary inconclusive | nsP2 cell sec inactive
C[C@H](NCCc1ccc(O)cc1)[C@H](O)c1ccc(O)cc1	none
O=c1oc2c3c(ccc2c2ccccc12)OCN(Cc1cccc(Cl)c1)C3	none
CC(C)[C@H]1CC[C@H](C)C[C@H]1O	none
CCOc1ccc(CCNC(=O)c2cc3ncccc3n2Cc2cccc(C)n2)cc1OCC	none
O=C([C@@H]1C[C@H](F)CN1C(=O)c1ccc(Cl)cc1)N1CCCCC1	none
O=C1c2ccccc2-c2nc3nnnn3nc21 (tested in a mixture with another compound)	nsP2pro primary inconclusive | nsP2 cell sec inconclusive | CHIKV NSP2 FL inconclusive | Furin counterscr inactive | nsP2 NS23 pep 0.92µM | Papain counter inactive | nsP2pro conf qHTS inconclusive | HCV NS3 4A cs inactive
N#Cc1cc(CN2CCCC(C(=O)Nc3cccc(-c4ccc(F)cc4)c3)C2)c[nH]1 (stereo not drawn)	none
Cc1cncc(NC(=S)N2CCN(c3cccc(C(F)(F)F)c3)CC2)c1	none
CC(=O)N[C@@H](CC(=O)O)C(=O)N[C@@H](CCC(=O)O)C(=O)N[C@H](C(=O)N[C@@H](CC(=O)O)C(=O)Nc1ccc2c(C)cc(=O)oc2c1)C(C)C	none
O=C(NC1CCCCC1)[C@@H]1Cc2nc[nH]c2CN1Cc1ccc(Cl)cc1	none
O=c1n(CCN2CCCC(N[S+](=O)([O-])c3ccccc3)C2)nc2n1CCCC2 (stereo not drawn)	none
Cc1cccc(-c2noc(CCCC(=O)NCc3ccco3)n2)c1	none
O=C(Nc1ccc(=O)n2c1[C@@H]1C[C@@H](CN(C(=O)COc3ccccc3)C1)C2)c1ccccc1	none
O=C(O)c1ccc2nc(-c3cc(Cl)cc(Cl)c3)oc2c1	none
O=c1[nH]c(-c2ccc(C(F)(F)F)cc2)nc2c1CSCC2	nsP2pro primary inconclusive | nsP2 cell sec inactive | CHIKV NSP2 FL inactive | Furin counterscr inactive | nsP2 NS23 pep inactive | Papain counter inactive | nsP2pro conf qHTS inactive | HCV NS3 4A cs inactive
CCCS(=O)(=O)Nc1ccc2n(c1=O)C[C@H]1C[C@@H]2CN(C(=O)c2ccc(-c3ccccc3)cc2)C1	nsP2pro primary inconclusive | nsP2 cell sec inactive | CHIKV NSP2 FL inconclusive | Furin counterscr inactive | nsP2 NS23 pep inconclusive | Papain counter inactive | nsP2pro conf qHTS inactive | HCV NS3 4A cs inconclusive
COC(=O)CC(O)C1OC(c2ccccc2)C(O)C1O (stereo not drawn)	none
O=C(CCC1CCCC1)NCc1nnc2cc(-c3nc(C4CC4)no3)ccn12	none
CC(=O)C1CCC2C3CCC4C[C@@H](O)CCC4(C)C3CCC12C (stereo partly drawn)	none
Cc1ccc(CNc2ncnc3ccc(-c4ccc(CO)o4)cc23)o1	nsP2pro primary inconclusive | nsP2 cell sec inactive | CHIKV NSP2 FL inactive | Furin counterscr inactive | nsP2 NS23 pep inactive | Papain counter inactive | nsP2pro conf qHTS inactive | HCV NS3 4A cs inactive
Nc1c(-c2ccncc2)cc[nH]c1=O	none
COc1ccc(-c2ccc3nc(-c4ccc(F)c(F)c4)oc3c2)c(OC)c1OC	none
O=C(COc1ccccc1)N1C[C@@H]2C[C@H](C1)c1c(NS(=O)(=O)c3ccccc3)ccc(=O)n1C2	nsP2pro primary inconclusive | nsP2 cell sec inactive | CHIKV NSP2 FL 16µM | Furin counterscr inactive | nsP2 NS23 pep inconclusive | Papain counter inactive | nsP2pro conf qHTS inconclusive | HCV NS3 4A cs inconclusive
Cc1cccc(-n2cnc3cc(C(=O)N4CCN(C)CC4)ccc32)c1	none
CCN1CCC2(CCC1=O)CN(Cc1ccc(C)c3ccccc13)CCN2C (stereo not drawn)	none
